Experimental findings from PubChem BioAssay (Tox21) are described below.

A short description of experiment [1]: qHTS assay to identify small molecule agonists of the vitamin D receptor (VDR) signaling pathway - cell viability counter screen (AID 743224). Note: nearly all actives have a fitted effect of over 50% in size. Note: potency is the fitted concentration of half-maximal effect. The method in brief: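 VDR-bla cells, 4 h after plating, exposed to compounds for 16 h at 37C; viability then read in the same wells as CellTiter-Glo luminescence after 30 min at room temperature, following the bla FRET read.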

The nature of experiment [2]: qHTS assay to identify small molecule agonists of the NFkB signaling pathway (AID 1159509; active = well fitted curve in the direction sought with a large enough effect in the signal ratio in the repeat runs, not every such curve was filed as active; the % refers to the signal ratio). The method, boiled down:
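NFkB-bla ME-180 cells with a beta-lactamase reporter under an NF-kB response element were plated overnight, treated with compounds in DMSO for 5 hr at 37 C, then loaded with FRET substrate for 1.5 hr at room temperature.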
(Quantitative high-throughput screening tests each substance at several concentrations.)

A short description of experiment [3]: qHTS assay to identify small molecule agonists of the endoplasmic reticulum stress response signaling pathway (AID 1159516; active = well fitted activation curve with a large enough effect in the signal ratio in the repeat runs, not every such curve was filed as active; the % refers to the signal ratio). The method, boiled down:
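CellSensor ESRE-bla HeLa cells, 1,500 per well, plated overnight, then exposed to compounds for 5 hr at 37 C. Beta-lactamase reporter read with LiveBLAzer B/G FRET substrate after 2 hr at room temperature, 405 nm excitation, 460 and 530 nm emission.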

A short description of experiment [4]: qHTS assay to identify small molecule agonists of the AP-1 signaling pathway - cell viability counter screen (AID 1159525; calls by dose curve; note: nearly all actives have a fitted effect of over 55% in size). The method, boiled down: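 Luminescent ATP readout (Cell Titer Glo, 30 min RT), normalised to DMSO and tetra n-octyl ammonium bromide controls. Cells were ME-180 AP-1-bla in 0.5% dialyzed FBS Opti-MEM, with a 5 h, 37 °C compound exposure.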

Experiment [5] in a line: qHTS assay to identify small molecule agonists of the AP-1 signaling pathway (AID 1159526; calls by dose curve).
Experiment [6] in a line: qHTS assay to identify small molecule agonists of the RXR signaling pathway - cell viability counter screen (AID 1159529). Note: nearly all actives have a fitted effect of over 50% in size. Note: potency is the fitted concentration of half-maximal effect. The method, boiled down: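 Luminescence from CellTiter-Glo (30 min, RT) measured viability in the same wells as the beta-lactamase reporter readout. Cells: GeneBLAzer RXR-alpha HEK 293T, 2% charcoal-stripped FBS. Compound exposure 16 hr, 37 C.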
Experiment [7] in a line: qHTS assay to identify small molecule antagonists of the retinoid acid receptor (RAR) signaling pathway - cell viability counter screen (AID 1159551). Note: nearly all actives have a fitted effect of over 35% in size. Note: potency is the fitted concentration of half-maximal effect. The method, boiled down:
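C3RL4 RARE-luciferase cells, 1,000/well, incubated overnight, then dosed with compound plus 1 uM retinol (final). After 6 hr at 37 C, viability read by CellTiter-Glo ATP luminescence following 30 min at room temperature.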

The nature of experiment [8]: qHTS assay to identify small molecule antagonists of the retinoic acid receptor (RAR) signaling pathway (AID 1159552; note: nearly all actives have a fitted effect of over 50% in size; note: potency is the fitted concentration of half-maximal effect). The method, boiled down: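 Luminescence from a RARE luciferase reporter in C3RL4 cells served as read-out. Cells received compounds together with 1 uM final retinol and incubated 6 hr at 37 C before detection reagent was added for 30 min at room temperature.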

Experiment [9] is described as follows: qHTS assay to identify small molecule agonists of the retinoic acid receptor (RAR) signaling pathway (AID 1159553). Note: potency is the fitted concentration of half-maximal effect. The following applies: C3RL4 RARE luciferase reporter, agonist, 6 h; activation: at 73.3 µM (top of the series). The method in brief:
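C3RL4 RARE-luciferase cells were seeded at 1,000/well and grown overnight at 37 C, then exposed to compounds for 6 hr at 37 C, 5% CO2. Luciferase reagent was added and luminescence was read after 30 min at room temperature.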

Experiment [10] is described as follows: qHTS assay to identify small molecule antagonists of the vitamin D receptor (VDR) signaling pathway - cell viability counter screen (AID 743225). Note: nearly all actives have a fitted effect of over 50% in size. The method in brief:
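Viability counter screen run in the same wells as the beta-lactamase reporter assay: HEK 293T VDR-UAS-bla cells, 16 h compound exposure at 37C with 3 nM (final) 1-alpha,25-dihydroxyvitamin D3. CellTiter-Glo luminescence, 30 min, room temperature.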

Experiment [11] in a line: qHTS assay to identify small molecule agonists of the endoplasmic reticulum stress response signaling pathway - cell viability counter screen (AID 1159517; calls by dose curve). The method, boiled down: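 Cells, HeLa ESRE-bla; density, 1,500/well; dosing, 5 hr at 37 C, 5% CO2; readout, CellTiter-Glo luminescence after 30 min RT.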
Experiment [12] can be described thus: qHTS assay to identify small molecule antagonists of the retinoid-related orphan receptor gamma (ROR-gamma) signaling pathway - cell viability counter screen (AID 1159520). Note: nearly all actives have a fitted effect of over 50% in size. Note: potency is the fitted concentration of half-maximal effect. The method, boiled down:
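Cytotoxicity was read from cellular ATP (CellTiter-Glo luminescence) after 16 hr at 37 C with 1 uM doxycycline induction. The inducer was added 2 hr after compound transfer to Tet-on ROR gamma CHO cells.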

The target in experiment [13] is Nuclear receptor ROR-gamma (Homo sapiens) (UniProt P51449). Kind of experiment: qHTS assay to identify small molecule antagonists of the retinoid-related orphan receptor gamma (ROR-gamma) signaling pathway (AID 1159521; note: nearly all actives have a fitted effect of over 50% in size; note: potency is the fitted concentration of half-maximal effect). The method, boiled down: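 Luminescence readout (ONE-Glo, 30 min RT) after 16 h doxycycline induction; loss of signal scored as antagonism. CHO cells with TET-inducible RORγ and RORE-LUC reporter; compounds added 2 h before 1 uM final doxycycline.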

In experiment [14] the target is Retinoic acid receptor RXR-alpha (Homo sapiens) (UniProt P19793). Kind of experiment: qHTS assay to identify small molecule agonists of the RXR signaling pathway (AID 1159527; calls by dose curve; note: nearly all actives have a fitted effect of over 35% in size). The method in brief: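 Agonist mode; 9-cis retinoic acid positive control. HEK 293T UAS-bla reporter cells, 2% charcoal-stripped FBS, 16 hr compound exposure at 37 C/5% CO2. LiveBLAzer B/G FRET substrate 2 hr RT; ex 405, em 460/530 nm.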

Structures are written as SMILES. Inconclusive results are not listed. Active and inactive are the calls of the source. Unless noted, calls come from the whole dose curve; as a rule, active = well fitted curve in the direction sought with a large enough effect in the repeat runs; inconclusive = weak or mixed curves; inactive = no such curve, though single readings can be large; an effect the other way counts as inactive or inconclusive.

Sequence of Retinoic acid receptor RXR-alpha (Homo sapiens) (P19793 whole entry, looked up): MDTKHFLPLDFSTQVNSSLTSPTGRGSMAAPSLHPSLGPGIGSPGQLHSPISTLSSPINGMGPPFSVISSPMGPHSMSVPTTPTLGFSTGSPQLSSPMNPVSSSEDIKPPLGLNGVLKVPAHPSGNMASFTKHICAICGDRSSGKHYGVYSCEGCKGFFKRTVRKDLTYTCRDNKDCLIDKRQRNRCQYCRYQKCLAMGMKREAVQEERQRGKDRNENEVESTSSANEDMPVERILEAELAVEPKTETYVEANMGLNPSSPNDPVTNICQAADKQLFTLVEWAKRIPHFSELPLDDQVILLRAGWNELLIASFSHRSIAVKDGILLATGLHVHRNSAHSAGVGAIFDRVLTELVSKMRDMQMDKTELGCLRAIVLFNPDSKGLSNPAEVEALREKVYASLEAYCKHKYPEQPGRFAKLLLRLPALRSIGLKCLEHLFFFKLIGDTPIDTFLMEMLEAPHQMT

`CCCCC(CC)CN` (centres undefined): the Potency entry in experiment [1], in experiment [2], in experiment [3], in experiment [4], in experiment [5] and in experiment [6] was “inactive” throughout. The Potency result in experiment [7], in [8] and in experiment [9] was “inactive” in each case.
As for `Oc1cc2c(cc1O)[C@H]1c3ccc(O)c(O)c3OC[C@@]1(O)C2`, the Potency result in experiment [1], in experiment [10], in experiment [2], in experiment [11], in experiment [12] and in experiment [4] was “inactive” in each case. In addition, the Potency entry in experiment [5], in [14], in [6], in [7] and in experiment [8] was “inactive” in each case. The Potency in experiment [13] is 13.9 µM (active); in experiment [9] it was 55.1 µM (active).
Consider `COC(=O)CCS`, for which the Potency entry in experiment [1], in experiment [10], in experiment [2], in experiment [11], in experiment [12] and in [13] was “inactive” each time. The Potency result in experiment [4], in experiment [5], in [14], in [6] and in experiment [7] was “inactive” each time.
As for `CCOC(=O)c1ccc(C#Cc2ccc3c(c2)C(C)(C)CCS3)nc1`, the Potency result in experiment [1], in [10], in experiment [2], in experiment [11], in experiment [12] and in experiment [13] was “inactive” throughout. Besides, the Potency entry in experiment [4], in experiment [5], in experiment [6] and in experiment [7] was “inactive” each time.
In the case of `CC1(CN2CCC(n3c(=O)[nH]c4ccccc43)CC2)OCc2ccccc2-n2cccc21` (centres undefined), the Potency result in experiment [10], in experiment [2], in experiment [3], in experiment [4], in experiment [7] and in experiment [9] was “inactive” in each case. The Potency in [8] was 29.8 µM (active).
In the case of `Cc1cc(O)ccc1O`, the Potency result in experiment [1], in [10], in experiment [2], in [3], in experiment [11] and in [14] was “inactive” throughout. Besides, the Potency in experiment [13] was 24.6 µM (active); in experiment [6] it was 22.1 µM (active).
Regarding `O=c1cc(-c2ccccc2)oc2cc(O)cc(O)c12`, the Potency entry in [1], in experiment [10], in [2], in experiment [3], in experiment [11] and in experiment [4] was “inactive” throughout. Moreover, the Potency entry in [6] and in experiment [8] was “inactive” in each case. The Potency in [9] was 0.969 µM (active).
For the compound `Cc1cc(C)cc(N)c1`, the Potency result in experiment [1], in [10], in experiment [2], in experiment [11], in experiment [12] and in experiment [13] was “inactive” in each case. The Potency entry in [4], in experiment [5], in experiment [14], in experiment [6] and in experiment [7] was “inactive” in each case.
For the compound `C[C@@H](O[C@H]1OCCN(Cc2n[nH]c(=O)[nH]2)[C@H]1c1ccc(F)cc1)c1cc(C(F)(F)F)cc(C(F)(F)F)c1`, the Potency in experiment [1] is 23.7 µM (active); in experiment [12], 26.6 µM (active); in experiment [6], 19 µM (active); in [8], 26.6 µM (active). The Potency result in experiment [2] and in [3] was “inactive” in each case.
Consider `O=C(O)c1cccc(-c2noc(-c3ccccc3F)n2)c1`, for which the Potency result in experiment [1], in experiment [2], in [3], in experiment [12], in [5] and in experiment [6] was “inactive” each time. Also, in experiment [7], the Potency entry was “inactive”. The Potency in [8] was 0.422 µM (active); in experiment [9], 0.003 µM (active).
Turning to `CCCCCCCC/C=C\CCCCCCCCO`, the Potency result in experiment [1], in experiment [10], in [2], in experiment [11], in experiment [12] and in [13] was “inactive” throughout. Besides, the Potency entry in [4], in [5], in experiment [14], in experiment [6], in experiment [7] and in experiment [8] was “inactive” throughout. Besides, the Potency result in [9] was “inactive”.
For the compound `CC(=O)Nc1cc(S(=O)(=O)O)cc2cc(S(=O)(=O)O)c(N=Nc3ccccc3)c(O)c12`, the Potency entry in [1], in experiment [10], in [2], in experiment [3], in experiment [11] and in experiment [4] was “inactive” in each case. In addition, the Potency entry in experiment [5], in experiment [6], in experiment [8] and in [9] was “inactive” in each case. Moreover, the Potency in experiment [7] was 24.3 µM (active).
For the compound `CC(C)=CCC/C(C)=C/CC/C(C)=C/C(=O)OCC(=O)[C@@]1(O)CC[C@H]2[C@@H]3CCC4=CC(=O)C=C[C@]4(C)[C@H]3[C@@H](O)C[C@@]21C`, the Potency in [1] was 26.6 µM (active); in experiment [13] it was 6.68 µM (active). The Potency result in experiment [2], in [11], in experiment [12], in experiment [4], in experiment [5] and in [6] was “inactive” throughout. The Potency entry in experiment [7] and in [9] was “inactive” each time.
With `Clc1ccc(Nc2nnc(Cc3ccncc3)c3ccccc23)cc1`, the Potency result in experiment [2], in experiment [3], in experiment [11], in experiment [4], in [5] and in experiment [7] was “inactive” each time. The Potency result in experiment [8] and in experiment [9] was “inactive” in each case.
For `CC[C@]1(O)C[C@H]2CN(CCc3c([nH]c4ccccc34)[C@@](C(=O)OC)(c3cc4c(cc3OC)N(C=O)[C@H]3[C@@](O)(C(=O)OC)[C@H](OC(C)=O)[C@]5(CC)C=CCN6CC[C@]43[C@@H]65)C2)C1`, the Potency result in experiment [10], in experiment [2], in experiment [11], in experiment [12], in [6] and in experiment [7] was “inactive” in each case. Besides, the Potency in experiment [8] is 0.168 µM (active).
As to `CC(C)C(O)(c1ccc(OC(F)(F)F)cc1)c1cncnc1` (centres undefined), the Potency entry in [1], in experiment [10], in [2], in experiment [3], in experiment [12] and in [13] was “inactive” throughout. Also, the Potency result in experiment [4], in experiment [5], in [14], in experiment [6], in experiment [7] and in experiment [8] was “inactive” throughout. In experiment [9], the Potency entry is “inactive”.
In the case of `CCC(C)COC(C)=O` (centres undefined), the Potency entry in [1], in [10], in experiment [2], in experiment [3], in [12] and in experiment [13] was “inactive” each time. Moreover, the Potency result in experiment [5], in experiment [6], in experiment [7], in experiment [8] and in [9] was “inactive” in each case.
Turning to `Cc1ccc2c(Br)cc(Br)c(O)c2n1`, the Potency result in experiment [1], in experiment [2], in experiment [3], in [11], in [7] and in experiment [8] was “inactive” each time. Besides, the Potency entry in experiment [9] is “inactive”. In addition, in [6], the Potency is 26.8 µM (active).
As to `C=Cc1ccc(S(=O)(=O)O)cc1`, the Potency entry in [10], in experiment [2], in experiment [3], in [12], in experiment [13] and in experiment [6] was “inactive” in each case. Moreover, the Potency entry in experiment [7], in experiment [8] and in experiment [9] was “inactive” in each case.
Take `O=C1NC(=O)c2cc([N+](=O)[O-])ccc21`: the Potency entry in experiment [10], in [2], in experiment [11], in experiment [12], in [13] and in experiment [4] was “inactive” each time. For the same compound, the Potency result in experiment [14], in experiment [6], in [7], in experiment [8] and in experiment [9] was “inactive” in each case.
